IL-1B inflam inh = inflammasome signaling inhibition, IL-1 beta readout; THP-1 LPS/ATP IL-1B secretion, AlphaLISA, 16 h; hits give low values; activity change, % at 57.5 µM; 360,000 compounds, 4.7% hits; in the data active = activity change below about -50%; inconclusive = mostly about -30% to -49%; note: % is set by controls: 0 for no effect and ±100 for the full control effect
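Secreted IL-1B measured by AlphaLISA bead assay after 16 h compound exposure of THP-1 cells; compounds (final up to 57.5 uM) added 1 h before LPS (250 ng/mL) and ATP (1.25 mM) stimulation; lower signal means less secretion.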
KB-3-1 cytotox = KB-3-1 parental cell cytotoxicity; KB-3-1 viability, CellTiter-Glo ATP luminescence, 72 h; Potency, µM (series often up to 46.1 µM), most hits filed as cytotoxic; 400,000 compounds, 1.4% hits; AID 1347075; note: potency is the fitted concentration of half-maximal effect; % is set by controls: 0 for no effect and ±100 for the full control effect; nearly all actives have a fitted effect of over 60% in size
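KB-3-1 parental drug-naive adenocarcinoma cells in DMEM/10% FBS, incubated 72 h at 37 C with pin-transferred compounds across a concentration series. Viability by CellTiter-Glo luminescence; concentration-response curves fitted after normalization.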
MCF10A rereplic = inducers of DNA re-replication in MCF 10A breast cells. MCF 10A DNA re-replication, Hoechst nuclear intensity, 48 h. Potency, µM (top dose mostly 46.1 µM), without a hit: at the top dose activity, positive = re-replication, hits mostly activators. 350,000 compounds, 2.9% hits; note: potency is the fitted concentration of half-maximal effect; % of control where 0% means no effect; nearly all actives have a fitted effect of over 50% in size
KB-V1 cytotox = KB-V1 MDR subline cytotoxicity | KB-V1 MDR cells viability, CellTiter-Glo, 72 h | 400,000 compounds, 3.4% hits | Potency, µM (series often up to 46.1 µM), usual class: cytotoxic; note: potency is the fitted concentration of half-maximal effect; % is set by controls: 0 for no effect and ±100 for the full control effect; nearly all actives have a fitted effect of over 60% in size
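Drug-selected KB-V1 cells, grown in DMEM lacking phenol red with 10% FBS, receive compound titrations; after three days at 37 degrees C, surviving cell ATP is quantified by CellTiter-Glo luminescence and responses normalized and curve-fitted.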
SW480 rerep = induces DNA re-replication in SW480 colon adenocarcinoma cells | SW480 DNA re-replication, Hoechst DNA content imaging, 48 h | Potency, µM (top dose mostly 46.1 µM), for inactives: top-dose re-replication activation, most hits filed as activators | 340,000 compounds, 1.8% hits; note: potency is the fitted concentration of half-maximal effect; % of control where 0% means no effect; nearly all actives have a fitted effect of over 55% in size
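Compounds, transferred as 23 nL by pin tool, were incubated with cells for 48 hr; DNA content per nucleus was then quantified by Hoechst staining and fluorescence plate imaging.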
An asterisk follows results filed as active; i = inactive; ? = inconclusive; nt = not tested or not shown; [ ] = dose if it differs, or a comment. The list is not random: actives were taken first. Their share in the collection is about 9.9%. Unless noted, calls come from the whole dose curve; as a rule, active = well fitted curve in the direction sought with a large enough effect; inconclusive = small, poorly fitted or top-dose-only effect, or another doubt; inactive = no such curve, though single readings can be large; an effect the other way counts as inactive or inconclusive.

SMILES	IL-1B inflam inh	KB-3-1 cytotox	MCF10A rereplic	KB-V1 cytotox	SW480 rerep
Cc1ccc(NC(=O)c2ccc(F)c(S(=O)(=O)N3CCOCC3)c2)cc1F	?	i	2.5%	3.66µM*	2.0%
CN1c2ccccc2Oc2nnc(Cl)cc21	-51.8*	i	-1.0%	i	0.9%
Cc1occc(=O)c1OCc1ccccc1	-1.9	i	0.6%	i	-3.1%
COc1cccc(N=C2SC(CC(=O)Nc3ccccc3)C(=O)N2Cc2ccccn2)c1 (stereo not drawn)	-62.7*	i	-8.0%	?	-4.1%
Cc1ccc2ncnc(NCCCN3CCOCC3)c2c1	19.3	i	-5.6%	i	2.6%
CCN(CC)CCNCc1cc(Cl)ccc1OCc1ccccc1F	-90.3*	i	3.3%	?	5.1%
O=C1C(Cc2ccc(Br)cc2)SC(=Nc2ccccc2)N1c1ccccc1 (stereo not drawn)	0.0	?	?	20.6µM*	?
O=C(COC(=O)c1cc(S(=O)(=O)N2CCOCC2)c(Cl)cc1Cl)NCc1ccco1	-80.0*	i	?	i	-12.4%
O=C(Nc1cccc(C(F)(F)F)c1)c1noc2c1CCc1ccccc1-2	nt	i	nt	i	nt
COc1cc(CNCc2ccccc2)c(Br)cc1OC1CCCC1	-54.9*	i	?	i	6.0%
OCC1(Cc2ccccc2)CCCN(Cc2cn[nH]c2-c2ccccc2)C1 (stereo not drawn)	3.5	i	-3.6%	i	-2.2%
CCCn1c(=O)c(C(=O)Nc2ccccc2C)c(O)c2ccccc21	12.6	i	?	20.6µM*	-0.4%
COCCN(C(=O)COC(=O)/C=C/c1ccc2ccccc2n1)c1c(N)n(Cc2ccccc2)c(=O)[nH]c1=O	0.0	?	12.2%	i	?
CC1CCCC(C)N1C(=O)c1cccc2c1-c1ccccc1/C2=N/O (stereo not drawn)	15.1	i	0.7%	i	0.6%
CCn1c(=O)c(C(=O)CN(C)Cc2cccc(OC)c2OC)c(N)n(Cc2ccccc2)c1=O	24.2	i	-1.9%	i	29.7%
CC(C)[C@H](CO)Nc1nc(NCc2ccc(S(N)(=O)=O)cc2)c2ncn(C(C)C)c2n1	-103.4*	?	27.3%	i	18.4µM*
CCOc1cc(CNCCO)cc(Br)c1OCc1ccccc1Cl	?	?	?	23.1µM*	-5.6%[9.22 µM]
O=S(=O)(c1cccc(F)c1)N1CCN(c2nc(-c3cccnc3)nc3ccccc23)CC1	-57.4*	?	?	?	-17.3%
CCOC(=O)c1c(C)[nH]c(C(=O)N/N=C/c2ccc(OC)c(OC)c2)c1C	15.5	?	13.9%	i	?
Cc1ccc(S(=O)(=O)N(CC(=O)NC2CCCCCC2)c2ccccc2F)cc1	-9.2	i	11.9%	i	-6.8%
Cc1cccc2c(=O)cc(CSc3ccccc3NC(=O)c3cccc(Br)c3)[nH]c12	nt	i	nt	i	nt
Cc1onc(-c2ccccc2)c1CNC(=O)Nc1cccc(Cl)c1	-65.9*	?	?	i	1.9%
Cc1ccc(SCCC(=O)Nc2ccccc2C(=O)N2CCOCC2)cc1	29.1	i	-10.0%	23.1µM*	-6.4%
COCCNC(=O)c1cc(-c2ccc(-c3ccccc3)cc2)nc2ccccc12	-65.6*	20.6µM*	?	i	?
COc1cc(/C=C/C(=O)c2ccc(C)c([N+](=O)[O-])c2)cc(OC)c1O	?	i	9.2µM*	?	nt
SMILES	IL-1B inflam inh	KB-3-1 cytotox	MCF10A rereplic	KB-V1 cytotox	SW480 rerep
COc1ccc(NS(=O)(=O)c2cc(NC(=O)c3ccc(=O)[nH]c3)ccc2C)cc1	-12.7	i	11.3%	?	4.6%
CN(C)c1ccc(/C=C2\C=Cc3ccccc32)cc1F	nt	i	nt	i	nt
Nc1ccc2c(c1)N1CCN=C1S2	-1.7	i	7.0%	i	0.3%
Cc1cc(NC(=O)CSc2ccc(-c3nc4cc(C)c(C)cc4[nH]3)cn2)no1	94.8	i	0.184µM*	?	?
COc1cccc(C(=O)N2CCC[C@@H]2C(=O)N2CCC[C@@H]2C(=O)NCc2ccccc2Cl)c1	14.6	i	nt	i	nt
Cc1ccc(S(=O)(=O)Nc2cccc(Cl)c2)cc1NC(=O)C1CC1	-13.3	?	0.7%	20.6µM*	2.9%
Cc1onc(-c2ccccc2Cl)c1C(=O)N1CCc2ccccc21	2.0	i	1.2%	23.1µM*	7.4%

Bioassay records: PubChem, National Center for Advancing Translational Sciences (NCATS)
